About 83,000 compounds went through this panel and 20% of them were active in at least one assay; those are over-represented in the sample as a whole.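 48-hour exposure, single concentration, 96-well plates; percent growth endpoint where 0 means no net growth. Active: below 10.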 Values without a mark were called inactive. The source made the active and inactive calls.
Legend:
Test in all cases: NCI-60 one-dose screen, 48 h (100 = growth as untreated, 0 = no growth, -100 = all killed)
Conditions in all cases: 10 µM unless noted
SK-MEL-2 melanoma = tested on: SK-MEL-2 melanoma
EKVX NSCLC = tested on: EKVX NSCLC
SN12C renal = tested on: SN12C renal
UO-31 renal = tested on: UO-31 renal
TK-10 renal = tested on: TK-10 renal
ACHN renal = tested on: ACHN renal
A498 renal = tested on: A498 renal
CCRF-CEM leukemia = tested on: CCRF-CEM leukemia
MOLT-4 leukemia = tested on: MOLT-4 leukemia
SR leukemia = tested on: SR leukemia
RPMI-8226 leukemia = tested on: RPMI-8226 leukemia
OVCAR-8 ovarian = tested on: OVCAR-8 ovarian
OVCAR-5 ovarian = tested on: OVCAR-5 ovarian
OVCAR-4 ovarian = tested on: OVCAR-4 ovarian
SK-OV-3 ovarian = tested on: SK-OV-3 ovarian
IGROV1 ovarian = tested on: IGROV1 ovarian
HS 578T breast = tested on: HS 578T breast
NCI/ADR-RES ovarian = tested on: NCI/ADR-RES ovarian
OVCAR-3 ovarian = tested on: OVCAR-3 ovarian
CAKI-1 renal = tested on: CAKI-1 renal

SMILES | growth (SK-MEL-2 melanoma) | growth (EKVX NSCLC) | growth (SN12C renal) | growth (UO-31 renal) | growth (TK-10 renal) [%] | growth (ACHN renal) | growth (A498 renal) | growth (CCRF-CEM leukemia) [%] | growth (MOLT-4 leukemia) | growth (SR leukemia) | growth (RPMI-8226 leukemia) | growth (OVCAR-8 ovarian) | growth (OVCAR-5 ovarian) [%] | growth (OVCAR-4 ovarian) [%] | growth (SK-OV-3 ovarian) | growth (IGROV1 ovarian) | growth (HS 578T breast) | growth (NCI/ADR-RES ovarian) | growth (OVCAR-3 ovarian) | growth (CAKI-1 renal)
COCCOc1ccc2ncc(C#Cc3cncc(C(=O)Nc4ccc(CN5CCN(C)CC5)c(C(F)(F)F)c4)c3)n2n1 | -82.7% (active) | 33.6% | 10.2% | 2.58% (active) | 14.3 | 4.87% (active) | -50.4% (active) | 11.7 | 13.2% | 0.746% (active) | 23.4% | 24.4% | 21.8 | 43.2 | 24% | 9.76% (active) | -13.3% (active) | 3.81% (active) | – | –
Cc1ccc(C(=O)Nc2ccc(CNCCN3CCOCC3)c(C(F)(F)F)c2)cc1C#Cc1cnc2cccnn12 | -7.32% (active) | 41.2% | 26.5% | 19% | 51.4 | 22.8% | -1.13% (active) | 10.1 | 4.38% (active) | -15.7% (active) | -12.8% (active) | 13.3% | 33.5 | 25.1 | 57.7% | 10.6% | -13.3% (active) | 5.66% (active) | 21.6% | –
Cc1ccc(C(=O)CSc2nc3ccccc3c(=O)n2C)cc1 | 95.7% | 71.5% | 94.2% | 56.6% | 134 | 83.7% | 99.8% | 83.6 | 88% | 81.5% | 63.8% | 94.4% | 105 | 52.4 | 87.4% | 71.1% | 94.6% | 90% | 94.2% | –
C#CCn1cc(/C=N/Nc2nc(-c3ccc(Br)cc3)cs2)c2ccccc21 | 104% | 63.9% | 95.1% | 81.4% | 162 | 98% | 94.7% | 101 | – | 119% | 110% | 101% | 97.4 | 107 | 91.1% | 74.9% | 101% | 101% | – | 106%
NS(=O)(=O)c1cccc(Nc2nc(SCC(=O)c3ccc(Cl)cc3)nc3c2CCC3)c1 | 98% | 97.7% | 98% | 90.9% | 119 | 92.4% | 79.4% | 98.3 | 105% | 98.7% | 97.3% | 82.8% | 103 | 95.8 | 95.7% | 99.8% | 81% | 96.7% | – | –
COc1ccc(-c2cc(-c3ccc(N(C)C)cc3)n3c(n2)nc2ccccc23)cc1 | -3.8% (active) | 56.5% | 64.7% | 35.2% | 40.9 | 63.7% | 51.8% | 24 | – | 50.8% | 23.1% | 39.8% | 95.5 | 56.7 | 55.5% | 77.6% | 82.4% | 59.5% | – | 61.2%
C=C(C)[C@@H]1CC[C@]2(C(=O)N3CCN(C)CC3)CC[C@]3(C)[C@H](CC[C@@H]4[C@@]5(C)CC[C@H](OP(=O)(OCC)OCC)C(C)(C)[C@@H]5CC[C@]43C)[C@@H]12 | 106% | 72.8% | 84.7% | 60.8% | 108 | 83.6% | 96.4% | 35.4 | 36.3% | -26.6% (active) | 35.2% | 84.3% | 105 | 91.2 | 104% | 92.9% | 87.6% | 82.4% | 100% | –
CN(C)S(=O)(=O)c1ccc(-c2nc(C(Cl)Cl)nc3cc(-c4ccc(F)cc4)nn23)cc1 | 9.25% (active) | 22.7% | 24.3% | 44.3% | 29.5 | 5.28% (active) | 49.7% | 21.7 | 3.19% (active) | 8.24% (active) | 7.75% (active) | 2.7% (active) | 18.3 | 21.1 | 0.219% (active) | 0.61% (active) | 20.3% | 3.66% (active) | 8.15% (active) | –
CN1CCN(Cc2ccc(NC(=O)c3cncc(C#Cc4cnc(N)nc4)c3)cc2C(F)(F)F)CC1 | -65.2% (active) | 43.9% | 11.5% | 4.98% (active) | 17.4 | 7.78% (active) | -17.2% (active) | 30.9 | 21.9% | 16.3% | 22.7% | 33.1% | 29.6 | 45.1 | -21.2% (active) | 14.6% | -12.5% (active) | 60.1% | – | –
CCCCCCN1C=C/C(=C\C(=O)n2ccc3ccccc32)c2ccccc21 | 76% | 36.3% | 67.6% | 52% | 114 | 66.3% | 97.5% | 54.8 | 62% | 54.3% | 12.7% | 73.8% | 90.9 | 33.3 | 59.9% | 42.9% | 84.9% | 84.7% | 58.4% | –
Cc1ccc(/C=N/Nc2nc(Nc3ccccc3)nc(Nc3ccc(S(N)(=O)=O)cc3)n2)cc1 | 77.8% | 78.1% | 82.5% | 68.1% | 94.5 | 61.2% | 54.7% | 42 | 40.4% | 35.5% | 44% | 69.2% | 84.5 | 69.6 | 110% | 53.4% | 62.9% | 101% | – | –
Cn1cc(-c2nn3cc(-c4ccncc4)nc3s2)c2cc(F)ccc21 | 99.8% | 72.9% | 88.6% | 55.1% | 155 | 84% | 96.3% | 16 | 37.3% | 1.87% (active) | 55.3% | 58.6% | 100 | 72.8 | 92.7% | 64.9% | 86.7% | 78.7% | – | –
Cc1ccc2c(n1)C(=O)C(Cl)=C(Nc1cccc(C(=O)OC(C)(C)C)c1)C2=O | 115% | 86.3% | 94.1% | 78.4% | 120 | 77% | 66.6% | 10.6 | 6.09% (active) | 5.81% (active) | 28% | 87.3% | 130 | 65.7 | 97.2% | 88.2% | 102% | 93.9% | 37.5% | –
Cc1ccc(/C(N)=N/C(N)=N/c2nc3ccccc3s2)cc1 | 114% | 67.7% | 60.2% | 87% | 136 | 66.8% | 121% | 78.9 | 75.9% | 21.1% | 78.3% | 78.8% | 111 | 105 | 134% | 67.3% | 112% | 31.1% | – | –
O=C(Nc1cc(C(F)(F)F)cc(C(F)(F)F)c1)Nc1ccc2oc(=O)ccc2c1 | -18.5% (active) | 9.09% (active) | -7.21% (active) | 1.64% (active) | 16.1 | -3.53% (active) | -1.96% (active) | 17.5 | – | 14% | -21.5% (active) | 14.2% | 18 | 32.6 | -1.5% (active) | 17.3% | 36.8% | 4.16% (active) | – | 1.47% (active)
CCc1nnc(NC(=O)c2cc(-c3ccc(Cl)cc3Cl)oc2C)s1 | 108% | 99.4% | 83.7% | 85.1% | 114 | 50.9% | 97.4% | 97.6 | 99.3% | 96.5% | 87.7% | 90.3% | 92.7 | 48.4 | 106% | 87.8% | 86% | 88.7% | – | –
Brc1ccc(-c2cc(-c3ccc4c(c3)OC=CO4)n[nH]2)s1 | 97.3% | 74.6% | 99.1% | 87.7% | 149 | 97.7% | 90.7% | 79.4 | 72.6% | 54.7% | 93.6% | 96.4% | 105 | 88 | 88.1% | 81% | 92.2% | 76.8% | – | –
